Here are results for one sequence from PMC7862700, “An all-to-all approach to the identification of sequence-specific readers for epigenetic DNA modifications on cytosine”.

Common to all, as to assay: DAPPL (digital affinity profiling via proximity ligation, sequencing); 10 mM Tris-HCl pH 7.5, 50 mM NaCl, 1 mM DTT, 4% glycerol, room temperature, 30 min; GST-TFs on glutathione beads, 16-mer random dsDNA library, 0.1% formaldehyde crosslink after washing; high values mean tight binding
For one assay, the target named is T1, FEV (Homo sapiens, UniProt Q99581 1-238).
T1 sequence: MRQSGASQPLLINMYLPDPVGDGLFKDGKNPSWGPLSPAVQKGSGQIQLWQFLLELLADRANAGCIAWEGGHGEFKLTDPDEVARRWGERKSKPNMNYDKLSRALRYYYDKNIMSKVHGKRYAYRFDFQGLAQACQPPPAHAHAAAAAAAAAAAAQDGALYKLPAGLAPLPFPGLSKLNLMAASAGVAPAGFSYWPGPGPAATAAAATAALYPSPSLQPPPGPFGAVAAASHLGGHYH
To be noted: protein: recombinant; tags: N-terminal GST; dsDNA, one strand shown. The procedure, abridged: (§1)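 In yeast, human transcription factors were expressed with a GST fusion, then pulled down on glutathione beads and given DNA barcodes. Pooled with a tag-only sample, they were exposed to 200 nmole of a 16-mer random double-stranded DNA library (Tris/NaCl/DTT/glycerol buffer, room temperature, 30 min), washed, crosslinked with 0.1% formaldehyde, proximity-ligated using BsaI/T4 ligase for 1 h at 37 °C, PCR-amplified and read on an Illumina NextSeq500. Each hexamer's frequency of reads for a factor, divided by the matching frequency for the tag-only sample, gives the binding signal.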

A further assay has as its target ETV5 (Homo sapiens, UniProt P41161 1-510). Conditions: protein: recombinant; tags: N-terminal GST; dsDNA, one strand shown. A digest of the protocol:
as §1

The target of a further assay is HSF1 (Homo sapiens, UniProt Q00613 1-529). To be noted: protein: recombinant; tags: N-terminal GST; chain copies: 3; dsDNA, one strand shown. A digest of the protocol:
as §1

The next assay has as its target T2, SPIC (Homo sapiens, UniProt Q8N5J4 1-248).
T2 sequence: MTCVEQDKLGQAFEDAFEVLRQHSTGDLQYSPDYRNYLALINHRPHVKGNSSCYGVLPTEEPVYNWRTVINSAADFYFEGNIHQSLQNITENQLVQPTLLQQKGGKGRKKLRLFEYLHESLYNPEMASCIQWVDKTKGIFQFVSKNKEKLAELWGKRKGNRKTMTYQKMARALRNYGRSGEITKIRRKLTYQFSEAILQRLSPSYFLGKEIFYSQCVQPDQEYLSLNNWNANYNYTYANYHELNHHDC
To be noted: protein: recombinant; tags: N-terminal GST; dsDNA, one strand shown. The procedure, abridged:
as §1

The target in a further assay is ELF4 (Homo sapiens, UniProt Q99607 1-663). Conditions: protein: recombinant; tags: N-terminal GST; dsDNA, one strand shown. A digest of the protocol:
as §1

The next assay deals with T3, ELK4 (Homo sapiens, UniProt P28324-2 1-405).
T3 sequence: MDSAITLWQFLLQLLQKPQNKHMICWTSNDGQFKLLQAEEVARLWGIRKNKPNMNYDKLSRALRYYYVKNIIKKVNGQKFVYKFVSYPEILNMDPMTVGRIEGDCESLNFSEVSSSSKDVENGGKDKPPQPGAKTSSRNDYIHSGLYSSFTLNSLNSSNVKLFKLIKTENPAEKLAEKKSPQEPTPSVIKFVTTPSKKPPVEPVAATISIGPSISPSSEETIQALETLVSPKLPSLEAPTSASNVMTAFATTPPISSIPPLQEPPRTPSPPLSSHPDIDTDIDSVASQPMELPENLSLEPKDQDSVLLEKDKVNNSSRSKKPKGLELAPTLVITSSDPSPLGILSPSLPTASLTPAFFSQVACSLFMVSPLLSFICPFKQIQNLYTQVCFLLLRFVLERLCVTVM
Conditions: protein: recombinant; tags: N-terminal GST; dsDNA, one strand shown. The procedure, abridged: as §1

For a further assay, the target named is T4, ETV2 (Homo sapiens, UniProt O00321 1-342).
T4 sequence: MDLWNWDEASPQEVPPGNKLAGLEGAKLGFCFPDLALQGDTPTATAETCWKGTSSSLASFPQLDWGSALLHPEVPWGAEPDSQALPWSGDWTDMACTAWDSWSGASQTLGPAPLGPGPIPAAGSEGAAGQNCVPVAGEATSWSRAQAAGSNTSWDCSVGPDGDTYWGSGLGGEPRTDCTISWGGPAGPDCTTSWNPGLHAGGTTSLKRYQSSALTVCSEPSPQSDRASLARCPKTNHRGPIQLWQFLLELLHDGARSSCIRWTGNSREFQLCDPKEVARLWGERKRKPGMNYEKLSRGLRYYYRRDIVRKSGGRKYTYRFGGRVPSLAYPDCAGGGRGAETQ
To be noted: protein: recombinant; tags: N-terminal GST; dsDNA, one strand shown. A digest of the protocol:
as §1

The target in a further assay is T5, ELF3 (Homo sapiens, UniProt P78545 1-371).
T5 sequence: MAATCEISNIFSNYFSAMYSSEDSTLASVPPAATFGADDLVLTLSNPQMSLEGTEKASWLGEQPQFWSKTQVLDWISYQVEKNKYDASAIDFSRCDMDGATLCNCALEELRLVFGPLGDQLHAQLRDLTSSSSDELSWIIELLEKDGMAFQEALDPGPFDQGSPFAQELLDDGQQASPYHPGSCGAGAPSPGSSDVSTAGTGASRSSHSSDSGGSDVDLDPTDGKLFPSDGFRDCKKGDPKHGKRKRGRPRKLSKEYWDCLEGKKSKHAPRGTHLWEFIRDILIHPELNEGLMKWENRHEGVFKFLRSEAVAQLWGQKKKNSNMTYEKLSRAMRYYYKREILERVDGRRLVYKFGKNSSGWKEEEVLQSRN
To be noted: protein: recombinant; tags: N-terminal GST; dsDNA, one strand shown. A digest of the protocol: as §1

For another assay, the target named is CRX (Homo sapiens, UniProt O43186 1-299). Conditions: protein: recombinant; tags: N-terminal GST; dsDNA, one strand shown. The procedure, abridged:
as §1

The target in the next assay is ETV1 (Homo sapiens, UniProt P50549 1-477). Conditions: protein: recombinant; tags: N-terminal GST; dsDNA, one strand shown. The procedure, abridged:
as §1

In a further assay the target is T6, ERF (Homo sapiens, UniProt P50548 1-548).
T6 sequence: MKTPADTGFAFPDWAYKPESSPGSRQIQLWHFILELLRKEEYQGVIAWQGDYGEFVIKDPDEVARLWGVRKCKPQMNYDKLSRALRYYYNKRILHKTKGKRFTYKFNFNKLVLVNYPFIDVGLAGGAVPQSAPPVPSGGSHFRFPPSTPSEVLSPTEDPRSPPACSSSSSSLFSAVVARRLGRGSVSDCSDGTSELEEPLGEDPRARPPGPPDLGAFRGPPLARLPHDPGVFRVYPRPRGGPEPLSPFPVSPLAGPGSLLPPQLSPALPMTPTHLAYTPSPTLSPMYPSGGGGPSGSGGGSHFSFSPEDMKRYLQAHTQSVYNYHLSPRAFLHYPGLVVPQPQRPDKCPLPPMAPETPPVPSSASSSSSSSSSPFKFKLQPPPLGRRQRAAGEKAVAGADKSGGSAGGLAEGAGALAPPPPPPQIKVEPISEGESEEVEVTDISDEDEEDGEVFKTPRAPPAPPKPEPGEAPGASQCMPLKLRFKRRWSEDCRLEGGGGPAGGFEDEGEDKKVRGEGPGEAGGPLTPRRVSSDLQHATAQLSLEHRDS
To be noted: protein: recombinant; tags: N-terminal GST; dsDNA, one strand shown. The procedure, abridged: as §1

The target in the next assay is T7, ETV3L (Homo sapiens, UniProt Q6ZN32 1-361).
T7 sequence: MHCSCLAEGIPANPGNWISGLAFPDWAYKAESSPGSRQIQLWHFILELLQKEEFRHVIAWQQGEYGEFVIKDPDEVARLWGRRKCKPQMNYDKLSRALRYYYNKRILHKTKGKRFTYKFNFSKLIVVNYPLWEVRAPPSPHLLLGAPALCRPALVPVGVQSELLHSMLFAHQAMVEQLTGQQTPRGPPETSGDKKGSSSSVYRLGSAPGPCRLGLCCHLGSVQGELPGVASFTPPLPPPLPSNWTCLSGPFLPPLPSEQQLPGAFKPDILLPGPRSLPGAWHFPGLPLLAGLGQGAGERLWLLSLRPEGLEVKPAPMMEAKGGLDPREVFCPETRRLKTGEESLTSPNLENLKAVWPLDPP
To be noted: protein: recombinant; tags: N-terminal GST; dsDNA, one strand shown. The procedure, abridged:
as §1

The next assay deals with T8, ETS2 (Homo sapiens, UniProt P15036 1-469).
T8 sequence: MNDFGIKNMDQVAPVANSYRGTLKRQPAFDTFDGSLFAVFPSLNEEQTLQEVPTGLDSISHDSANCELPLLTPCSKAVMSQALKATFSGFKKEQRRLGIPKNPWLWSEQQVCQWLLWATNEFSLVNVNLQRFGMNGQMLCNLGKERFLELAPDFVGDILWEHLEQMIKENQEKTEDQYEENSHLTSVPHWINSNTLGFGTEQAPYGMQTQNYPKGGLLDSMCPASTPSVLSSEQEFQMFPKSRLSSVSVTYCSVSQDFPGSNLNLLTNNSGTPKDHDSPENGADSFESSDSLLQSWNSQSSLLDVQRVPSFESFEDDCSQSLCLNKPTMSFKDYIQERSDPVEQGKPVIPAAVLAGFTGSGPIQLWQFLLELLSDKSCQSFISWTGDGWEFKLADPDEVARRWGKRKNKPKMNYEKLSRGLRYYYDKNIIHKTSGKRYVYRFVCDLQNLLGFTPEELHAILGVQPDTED
To be noted: protein: recombinant; tags: N-terminal GST; dsDNA, one strand shown. A digest of the protocol:
as §1

The target of the next assay is T9, SPDEF (Homo sapiens, UniProt O95238 1-335).
T9 sequence: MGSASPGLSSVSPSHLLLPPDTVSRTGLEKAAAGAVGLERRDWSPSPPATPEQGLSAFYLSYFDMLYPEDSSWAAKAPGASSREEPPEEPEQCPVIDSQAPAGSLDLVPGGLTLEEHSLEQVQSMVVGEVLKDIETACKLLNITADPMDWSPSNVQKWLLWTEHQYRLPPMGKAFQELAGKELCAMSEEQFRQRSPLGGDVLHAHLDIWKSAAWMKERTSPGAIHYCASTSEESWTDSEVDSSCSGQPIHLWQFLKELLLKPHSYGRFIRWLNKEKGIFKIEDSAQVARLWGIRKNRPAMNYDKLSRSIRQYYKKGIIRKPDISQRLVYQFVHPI
Conditions: protein: recombinant; tags: N-terminal GST; dsDNA, one strand shown. A digest of the protocol:
as §1

For another assay, the target named is T10, ETV7 (Homo sapiens, UniProt Q9Y603 1-341).
T10 sequence: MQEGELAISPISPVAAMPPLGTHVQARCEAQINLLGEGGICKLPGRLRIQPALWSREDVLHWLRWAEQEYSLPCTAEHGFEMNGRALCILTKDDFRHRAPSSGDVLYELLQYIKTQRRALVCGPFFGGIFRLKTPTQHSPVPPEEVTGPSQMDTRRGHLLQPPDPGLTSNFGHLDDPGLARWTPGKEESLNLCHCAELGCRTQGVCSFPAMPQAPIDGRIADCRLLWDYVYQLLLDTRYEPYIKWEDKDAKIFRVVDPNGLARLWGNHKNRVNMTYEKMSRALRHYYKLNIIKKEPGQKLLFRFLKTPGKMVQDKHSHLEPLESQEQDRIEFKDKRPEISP
Conditions: protein: recombinant; tags: N-terminal GST; dsDNA, one strand shown. The procedure, abridged: as §1

Another assay addresses T11, ELF5 (Homo sapiens, UniProt Q9UKW6-2 1-255).
T11 sequence: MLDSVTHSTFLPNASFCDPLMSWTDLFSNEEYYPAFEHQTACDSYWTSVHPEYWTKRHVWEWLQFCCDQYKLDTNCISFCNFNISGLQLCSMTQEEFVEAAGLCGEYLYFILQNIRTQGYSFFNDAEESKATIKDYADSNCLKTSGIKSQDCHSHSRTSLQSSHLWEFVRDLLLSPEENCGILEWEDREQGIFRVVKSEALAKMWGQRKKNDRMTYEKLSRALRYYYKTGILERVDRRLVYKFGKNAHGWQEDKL
To be noted: protein: recombinant; tags: N-terminal GST; dsDNA, one strand shown. A digest of the protocol:
as §1

The next assay deals with T12, ETV3 (Homo sapiens, UniProt P41162-2 1-143).
T12 sequence: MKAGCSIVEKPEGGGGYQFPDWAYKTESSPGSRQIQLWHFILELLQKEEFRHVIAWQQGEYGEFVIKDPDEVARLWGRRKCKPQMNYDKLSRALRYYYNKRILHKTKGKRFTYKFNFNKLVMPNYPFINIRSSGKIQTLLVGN
To be noted: protein: recombinant; tags: N-terminal GST; dsDNA, one strand shown. A digest of the protocol: as §1

The target in a further assay is ETV6 (Homo sapiens, UniProt P41212 1-452). To be noted: protein: recombinant; tags: N-terminal GST; dsDNA, one strand shown. A digest of the protocol:
as §1

ETV1, sequence (P50549 whole entry): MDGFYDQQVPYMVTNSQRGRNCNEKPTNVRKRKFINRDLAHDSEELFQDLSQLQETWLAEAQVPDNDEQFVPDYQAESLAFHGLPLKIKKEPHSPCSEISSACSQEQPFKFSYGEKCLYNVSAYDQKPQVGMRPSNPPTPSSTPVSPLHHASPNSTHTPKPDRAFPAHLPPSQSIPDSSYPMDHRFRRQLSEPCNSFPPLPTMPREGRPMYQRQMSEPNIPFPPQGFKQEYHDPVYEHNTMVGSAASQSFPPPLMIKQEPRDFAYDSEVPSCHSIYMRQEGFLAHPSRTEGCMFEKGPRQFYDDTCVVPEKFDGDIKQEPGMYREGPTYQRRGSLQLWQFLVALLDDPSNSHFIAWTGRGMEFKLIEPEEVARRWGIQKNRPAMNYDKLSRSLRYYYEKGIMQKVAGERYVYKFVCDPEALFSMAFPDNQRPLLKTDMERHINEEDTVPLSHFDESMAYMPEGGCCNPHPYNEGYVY
ETV5, sequence (P41161 whole entry): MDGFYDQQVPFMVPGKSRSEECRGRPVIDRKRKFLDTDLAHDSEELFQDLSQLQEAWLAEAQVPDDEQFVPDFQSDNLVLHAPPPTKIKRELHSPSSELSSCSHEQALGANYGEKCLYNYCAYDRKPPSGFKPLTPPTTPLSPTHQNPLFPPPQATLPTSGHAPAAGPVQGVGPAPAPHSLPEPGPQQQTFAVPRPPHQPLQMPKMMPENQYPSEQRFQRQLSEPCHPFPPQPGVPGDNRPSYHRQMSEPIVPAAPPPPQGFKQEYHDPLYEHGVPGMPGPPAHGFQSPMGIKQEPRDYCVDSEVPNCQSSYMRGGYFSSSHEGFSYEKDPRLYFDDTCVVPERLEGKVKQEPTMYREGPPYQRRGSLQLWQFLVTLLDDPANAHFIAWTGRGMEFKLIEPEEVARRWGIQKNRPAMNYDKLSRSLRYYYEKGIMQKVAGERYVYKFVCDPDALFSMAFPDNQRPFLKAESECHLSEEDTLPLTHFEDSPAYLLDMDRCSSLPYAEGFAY
HSF1, sequence (Q00613 whole entry): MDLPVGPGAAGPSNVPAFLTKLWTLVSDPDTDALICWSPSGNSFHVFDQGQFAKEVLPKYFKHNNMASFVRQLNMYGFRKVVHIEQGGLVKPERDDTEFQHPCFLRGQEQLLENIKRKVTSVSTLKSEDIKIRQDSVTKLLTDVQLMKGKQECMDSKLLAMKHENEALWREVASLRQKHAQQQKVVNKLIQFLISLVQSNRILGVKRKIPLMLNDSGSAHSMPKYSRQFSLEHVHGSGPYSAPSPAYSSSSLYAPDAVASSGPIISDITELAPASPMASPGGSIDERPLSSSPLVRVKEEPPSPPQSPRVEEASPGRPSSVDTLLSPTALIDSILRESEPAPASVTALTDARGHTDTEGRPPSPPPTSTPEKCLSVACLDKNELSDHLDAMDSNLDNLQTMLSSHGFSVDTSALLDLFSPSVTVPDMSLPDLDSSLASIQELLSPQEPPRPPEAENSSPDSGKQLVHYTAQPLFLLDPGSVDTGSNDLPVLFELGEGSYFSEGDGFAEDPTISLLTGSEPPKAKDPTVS
ETV6, sequence (P41212 whole entry): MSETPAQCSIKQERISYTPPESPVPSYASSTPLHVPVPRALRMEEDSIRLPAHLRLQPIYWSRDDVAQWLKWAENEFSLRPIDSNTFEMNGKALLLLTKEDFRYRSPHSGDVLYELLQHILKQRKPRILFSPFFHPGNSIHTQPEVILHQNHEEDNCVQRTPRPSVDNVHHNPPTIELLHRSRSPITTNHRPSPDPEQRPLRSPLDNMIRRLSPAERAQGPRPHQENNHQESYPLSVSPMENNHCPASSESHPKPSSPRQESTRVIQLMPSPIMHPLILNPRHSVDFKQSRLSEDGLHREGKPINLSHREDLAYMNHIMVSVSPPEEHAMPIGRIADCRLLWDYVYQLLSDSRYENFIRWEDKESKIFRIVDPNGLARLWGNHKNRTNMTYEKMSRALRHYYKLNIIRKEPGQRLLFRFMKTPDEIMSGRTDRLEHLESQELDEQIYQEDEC
ELF4, sequence (Q99607 whole entry): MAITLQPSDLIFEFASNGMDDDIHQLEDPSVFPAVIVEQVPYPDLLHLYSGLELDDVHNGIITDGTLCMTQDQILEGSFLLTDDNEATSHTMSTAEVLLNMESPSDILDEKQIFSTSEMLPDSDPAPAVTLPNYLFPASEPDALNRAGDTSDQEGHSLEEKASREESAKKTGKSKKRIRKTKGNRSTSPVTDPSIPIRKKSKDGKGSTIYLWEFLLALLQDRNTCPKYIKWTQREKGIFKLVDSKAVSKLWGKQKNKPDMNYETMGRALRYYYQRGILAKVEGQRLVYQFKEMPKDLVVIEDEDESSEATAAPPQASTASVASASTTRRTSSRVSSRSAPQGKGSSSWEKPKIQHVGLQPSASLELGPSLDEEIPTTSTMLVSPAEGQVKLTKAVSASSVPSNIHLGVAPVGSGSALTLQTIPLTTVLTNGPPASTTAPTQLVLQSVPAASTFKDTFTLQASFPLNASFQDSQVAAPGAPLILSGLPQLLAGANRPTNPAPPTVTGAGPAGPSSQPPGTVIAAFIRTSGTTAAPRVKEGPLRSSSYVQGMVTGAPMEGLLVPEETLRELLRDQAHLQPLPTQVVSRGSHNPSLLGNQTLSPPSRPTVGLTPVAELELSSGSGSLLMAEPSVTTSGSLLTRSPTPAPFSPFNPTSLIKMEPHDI
CRX, sequence (O43186 whole entry): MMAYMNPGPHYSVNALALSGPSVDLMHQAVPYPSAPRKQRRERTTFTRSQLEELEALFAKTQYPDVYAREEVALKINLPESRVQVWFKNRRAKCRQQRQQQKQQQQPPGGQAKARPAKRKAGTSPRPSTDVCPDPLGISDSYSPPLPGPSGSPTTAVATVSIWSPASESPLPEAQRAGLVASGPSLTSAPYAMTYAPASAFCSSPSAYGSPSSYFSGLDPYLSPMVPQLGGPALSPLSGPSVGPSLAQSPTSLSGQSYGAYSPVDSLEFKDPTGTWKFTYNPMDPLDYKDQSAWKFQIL

GTATCC: the binding signal was 2.08 fold enrichment (6-mer frequency, TF over GST control) in the assay with FEV; 2.05 fold enrichment (6-mer frequency, TF over GST control) with ETV5; 1.14 fold enrichment (6-mer frequency, TF over GST control) with HSF1; 1.96 fold enrichment (6-mer frequency, TF over GST control) with SPIC; 1.85 fold enrichment (6-mer frequency, TF over GST control) in the assay with ELF4; 1.74 fold enrichment (6-mer frequency, TF over GST control) with ELK4. For the same sequence, the binding signal with ETV2 was 1.78 fold enrichment (6-mer frequency, TF over GST control); with ELF3, 1.69 fold enrichment (6-mer frequency, TF over GST control); with CRX it was 1.22 fold enrichment (6-mer frequency, TF over GST control); with ETV1, 1.86 fold enrichment (6-mer frequency, TF over GST control); with ERF it was 1.77 fold enrichment (6-mer frequency, TF over GST control); in the assay with ETV3L, 1.81 fold enrichment (6-mer frequency, TF over GST control). Also, the binding signal in the assay with ETS2 was 1.84 fold enrichment (6-mer frequency, TF over GST control); with SPDEF it was 3.14 fold enrichment (6-mer frequency, TF over GST control); in the assay with ETV7, 1.69 fold enrichment (6-mer frequency, TF over GST control); with ELF5 it was 2.1 fold enrichment (6-mer frequency, TF over GST control); in the assay with ETV3, 2.03 fold enrichment (6-mer frequency, TF over GST control); with ETV6 it was 1.79 fold enrichment (6-mer frequency, TF over GST control).
